Sampled rows, rich in hits. Any-hit rate of the full collection: about 14%.
Marburg entry inh = qHTS for inhibitors of binding or entry into cells for Marburg Virus; Marburg virus pseudotyped entry inhibition, cell reporter; Potency, µM (doses to about 37.8 µM), without a hit: top-dose activity change, negative = inhibition, most hits filed as inhibitors; 300,000 tested, 1.8% active; AID 540276, 2011; calls by dose curve; tested in HEK293 cells; note: potency is the fitted concentration of half-maximal effect
HCMV antiviral = qHTS Assay for inhibitors of the human cytomegalovirus (HCMV); HFF cells, HCMV-luciferase reporter, 72 h; hits give low values; AID 1259415, 2018; activity change, negative = inhibition, % at 57.5 µM; 410,000 tested, 4.5% active; in the data active = activity change below about -60%; inconclusive = no clear call, values can overlap the other calls; inactive = above about -39%
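Compounds were evaluated in HFFs infected with an HCMV luciferase reporter virus (MOI 1 PFU/cell). Luciferase in lysates collected 72 h post infection served as the replication measure.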
Pf growth 96h = Primary qHTS for delayed death inhibitors of the malarial parasite plastid, 96 hour incubation; Potency, µM (top dose mostly 28.7 µM), without a hit: top-dose activity change, negative = inhibition, most hits filed as inhibitors; AID 504834, 2011; P. falciparum luciferase reporter growth, 96 h; 320,000 tested, 6.9% active; note: potency is the fitted concentration of half-maximal effect
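96 h incubation, 37 C, 5% CO2, of luciferase-reporter P. falciparum-infected RBCs (2% hematocrit, 0.05% parasitemia final) with test compounds; endpoint luminescence.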
HCV inh = qHTS Assay for Inhibitors of Hepatitis C Virus (HCV). Huh7.5.1 HCVcc-Cre infection, luciferase reporter, 44 h. Potency, µM (highest dose often 41.8 µM), for inactives: top-dose activity change, negative = inhibition, usual class: inhibitors. 340,000 tested, 3.4% active. AID 651820, 2012; note: potency is the fitted concentration of half-maximal effect
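HCVcc-Cre virus at an moi near 0.5 was added right after compound to cells cultured 4 h from seeding (1,000 cells/well). Luciferase activity was determined 44 h later, 15 min after substrate addition at RT.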
Pf growth 48h = Primary qHTS for delayed death inhibitors of the malarial parasite plastid, 48 hour incubation | P. falciparum luciferase growth in erythrocytes, 48 h | AID 504832, 2011 | 310,000 tested, 5.9% active | Potency, µM (series often up to 28.7 µM), without a hit: top-dose activity change, negative = inhibition, actives largely listed as inhibitors; note: potency is the fitted concentration of half-maximal effect
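Luminescence readout; reporter = integrated firefly luciferase in P. falciparum. RBC culture at 2% hematocrit, 0.1% parasitemia final, 37 C/5% CO2; decreased signal taken as growth inhibition.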
LASV entry inh = qHTS for Inhibitors of binding or entry into cells for Lassa Virus. Potency, µM (series often up to 37.9 µM), inactives show at the top dose activity change, negative = inhibition, hits mostly inhibitors. 300,000 tested, 1.2% active. Lassa virus pseudotype entry inhibition, cell reporter; calls by dose curve; tested in HEK293 cells; note: potency is the fitted concentration of half-maximal effect; nearly all actives have a fitted effect of over 50% in size
An asterisk follows results filed as active; ? = inconclusive; · = not tested or not shown; [ ] = dose if it differs, or a comment. Unless noted, calls come from the whole dose curve; as a rule, active = well fitted inhibition curve with a large enough effect; inconclusive = small, poorly fitted or top-dose-only effect, or another doubt; inactive = no such curve, though single readings can be large or run the other way. % is set by controls: 0 for no effect and ±100 for the full control effect.

SMILES	Marburg entry inh	HCMV antiviral	Pf growth 96h	HCV inh	Pf growth 48h	LASV entry inh
CCOC(=O)C1(CCOc2ccccc2)CCN(Cc2cc(OC)c3c(c2)OCO3)CC1	2.8µM*	?	?	11µM*	?	?
Clc1ccc2nc(C(Cl)(Cl)Cl)[nH]c2c1	·	1	·	·	·	·
O=C(NC1C2CC3CC(C2)CC1C3)C1CC1 (stereo not drawn)	-6%	20	27%	14%	7.4µM*	?
CCOc1ccc(C2c3[nH]c4ccccc4c3CCN2C(=O)CSc2ccccc2)cc1 (stereo not drawn)	·	-5	·	·	·	6.3µM*
COc1ccc(C2c3c(-c4ccccc4O)n[nH]c3C(=O)N2Cc2ccco2)cc1OC (stereo not drawn)	-14%[46.1 µM]	-31	-20%	-1%	-43%	?
C/C(=N\Nc1nc(-c2ccc(C)cc2)nc2ccccc12)c1ccc([N+](=O)[O-])cc1	·	·	2.1µM*	·	0%	·
Cc1ccc2nc(SCC3CCCCO3)[nH]c2c1 (stereo not drawn)	2.8µM*	-7	16%	-2%	-2%	?
O=C(NC(Cc1ccccc1)C(=O)O)/C(=C\c1ccco1)NC(=O)c1ccccc1 (stereo not drawn)	?	19	2.6µM*	-2%	40%	?
CNC(=O)CSc1ncnc2c1cnn2-c1ccccc1	4%[46.1 µM]	-24	45%	1%	79%	-11%
COc1cc(OC)cc(-c2cc(N)n(S(=O)(=O)Cc3ccccc3)n2)c1	·	9	8.3µM*	-17%	·	·
CC(=O)NCCC(=O)Nc1cc(S(=O)(=O)N2CCOCC2)ccc1Oc1ccccc1	·	13	12µM*	26%	-11%	·
CCN(CC(=O)Nc1c(F)cccc1F)C(=O)c1cc(-c2cccs2)nn1-c1ccccc1	1%	-33	-11%	14µM*	?	-11%[46.1 µM]
N#Cc1ccc(OCC(O)CN2CCC(C(O)(c3ccccc3)c3ccccc3)CC2)cc1 (stereo not drawn)	13µM*	-12	?	10µM*	?	?
CCOc1ccccc1OCCCC(=O)N1CCN(S(=O)(=O)c2ccc(C)cc2C)CC1	·	-10	10µM*	-17%	?	·
O=C(Nc1nc2cc3c(cc2s1)OCO3)C1CC1	?	-15	95%	10µM*	81%	-4%
Nc1nc2nc(-c3cccs3)cc(C(F)(F)F)n2n1	17%[46.1 µM]	-7	-24%	-16%	10%	9%
CC(C)(C)c1ccc(OCCC(=O)Nc2cccc(S(=O)(=O)N3CCCC3)c2)cc1	?	-39	?	?	10µM*	?
COc1ccccc1C1C(C#N)=C(N)N(c2cccnc2)C2=C1C(=O)CC(C)(C)C2 (stereo not drawn)	2%	11	?	5%	-25%	-2%
O=C(c1ccc(-c2ccccc2Cl)o1)N1CCN(S(=O)(=O)c2cccs2)CC1	?	37	?	14µM*	6%	-3%
CCc1c(C)sc2c1CCN(Cc1ccccc1)C2c1ccccc1 (stereo not drawn)	·	-102*	·	·	·	?
N#Cc1cccc(NC(=O)CCNS(=O)(=O)c2ccc3[nH]c(=O)oc3c2)c1	·	·	?	5%	14%	·
CCOC(=O)[C@H](C)Oc1ccc2c(C)cc(=O)oc2c1C(C)=O	15%	·	·	·	·	·
O=C(CSc1ccc(Br)cc1)NCC1(N2CCCCC2)CCCCC1	?	-11	·	-25%	·	26%
Cc1ccc(OCCCn2c(-c3ccc(Cl)cc3)nc3ccccc3c2=O)c(C)c1	1%[46.1 µM]	19	·	·	·	9%[46.1 µM]
CSCCC(C(=O)NCc1ccccc1)n1c(Cc2cc(F)cc(F)c2)nc2ccccc21 (stereo not drawn)	·	-18	·	·	·	·
SMILES	Marburg entry inh	HCMV antiviral	Pf growth 96h	HCV inh	Pf growth 48h	LASV entry inh
O=C(Nc1nnc(C2=COCCO2)o1)c1ccc(S(=O)(=O)N2CCCC2)cc1	3%[46.1 µM]	?	-30%	10%	?	2%[46.1 µM]
CCOC1=C2[C@@H](CN(S(=O)(=O)c3ccc(C)cc3)[C@H]2c2ccccc2Cl)[C@H]2C(=O)N(C(C)(C)C)C(=O)[C@H]2C1	·	-24	·	·	·	·
O=C1CCCC2=C1C1c3ccccc3C(=O)N1c1ccc(C(=O)c3ccccc3)cc1N2 (stereo not drawn)	?	-76*	89%	?	2.3µM*	?
CN(CC(=O)Nc1ccc(Cl)cc1)S(=O)(=O)c1cccc2cccnc12	·	59	?	?	·	·
NS(=O)(=O)c1ccc(CNC(=O)/C=C/c2ccccc2)cc1	23%	11	175%	22%	4%	21%
CCC(Sc1nnc(-c2ccc(OC)c(OC)c2)c(-c2ccc(OC)c(OC)c2)n1)C(=O)NC1CCCC1 (stereo not drawn)	·	28	·	·	·	10%[46.1 µM]
Cc1ccc(S(=O)(=O)Nc2cc(Cl)c(O)cc2C)cc1	?	-70*	48%	?	25%	-12%
COC(=O)[C@@]1(C(C)C)N=C(c2cc(OC)c(OC)c(OC)c2)[C@]2(O1)C(=O)Nc1ccc(F)cc12	·	2	·	·	·	·
c1ccc(CCCN2CCN(CCOC(c3ccccc3)c3ccccc3)CC2)cc1	14µM*	-66*	·	7.9µM*	·	16µM*
Cc1[nH]c2ccccc2c1SCc1nnc(SCc2ccccc2)n1C	?	-33	?	-1%	?	-24%
CCOc1ccc(C(=O)CCC(=O)Nc2cccc(S(=O)(=O)N3CCCCC3)c2)cc1	?	-13	?	?	?	10µM*
CCOC(=O)C1CCCN(C(=O)C(=O)c2cn(CC(=O)N3CCOCC3)c3ccccc23)C1 (stereo not drawn)	0%	-7	-5%	6%	0%	3%
O=C1[C@H]2[C@H]3[C@H](O)[C@H](O)C/C(=N\OC[C@@H](O)COCc4ccco4)[C@H]3CC[C@H]2C(=O)N1C1CCCCC1	-22%[14.2 µM]	·	·	·	·	·
COC(=O)c1ccc(C(=O)OC)c(NC(=O)CN2CCN(c3ccc(OC)cc3)CC2)c1	-1%[46.1 µM]	-21	·	6%	0%	-23%
CCN(CC)CCC(O)(c1ccc2c(c1)OCO2)c1cc(OC)c(OC)c(OC)c1 (stereo not drawn)	?	11	·	-6%	·	24%[46.1 µM]
O=C(N/N=C/c1cccc2cccnc12)c1ccccc1O	·	-103*	0%	?	?	·
CCOc1ccc(NC(=O)N2C[C@H]3C[C@@H](C2)c2cccc(=O)n2C3)cc1	·	16	-13%	12%	5%	·
CCN(CC)S(=O)(=O)N1CCC(C(=O)NCc2ccco2)CC1	0%[46.1 µM]	68	2%	2%	15%	4%[46.1 µM]
O=C(Nc1ccc(F)cc1)N[C@H]1CC[C@@]23CCCN2C(=O)CCC[C@H]3C1Cc1ccccc1 (stereo partly drawn)	·	8	·	·	·	·
O=C(NC(=S)NCc1ccc(-c2nc3ccccc3s2)cc1)c1ccco1	?	-23	15µM*	4%	185%	-28%
Cc1c(C)c2ccc(OC(C)C(=O)NC3CC(C)(C)NC(C)(C)C3)cc2oc1=O (stereo not drawn)	3%[46.1 µM]	94	4%	5%	?	?
